# According to PubChem BioAssay AID2284094 (EPA ToxCast):
# Calls of active or inactive are those of the source. The calls were made as follows: active = hit-call score of the fitted dose curve at least 0.9, where 1 is the maximum; inactive = score below 0.9.
# Target: human VHR Phosphatase, DUSP3 (gene 1845) (UniProt P51452)
# Assay: ERF_FR_ENZ_hDUSP3: Eurofins (ERF) Enzymatic Assay for human VHR Phosphatase
# Method: ERF_FR_ENZ_hDUSP3 is a biochemical, single-readout assay that uses extracted gene-proteins in a cell-free assay. Measurements were taken 0.5 hour after chemical dosing in a 96-well plate. See VHR Human Phosphatase Enzymatic Assay, PhosphataseProfiler.ERF_FR_ENZ_hDUSP3 is an assay component calculated from the ERF_FR_ENZ_hDUSP3 assay. It is designed to measure enzyme activity using a type of enzyme reporter as detected by fluorescence intensity with spectrophotometry technology.Data from the assay component ERF_FR_ENZ_hDUSP3 was analyzed at the assay endpoint, ERF_FR_ENZ_hDUSP3, in the positive analysis fitting direction relative to DMSO as the negative control and baseline of activity. Using a type of enzyme reporter, loss-of-signal activity can be used to understand changes in enzymatic activity as they relate to gene DUSP3. To generalize the intended target to other relatable targets, this assay endpoint is annotated to the […].
# Human recombinant protein phosphatase VHR expressed in E. coli is used. Test compound and/or vehicle is preincubated with 0.2 mU/ml enzyme for 15 minutes at 37C in modified HEPES buffer pH 7.2. The reaction is initiated by addition of 100 uM DiFMUP for 60 minutes. Determination of the amount of DiFMU formed is read spectrofluorimetrically at 358 nm/450 nm. Compounds are screened at 10 uM.
# Sequence of human VHR Phosphatase, DUSP3 (gene 1845) (P51452 whole entry, looked up): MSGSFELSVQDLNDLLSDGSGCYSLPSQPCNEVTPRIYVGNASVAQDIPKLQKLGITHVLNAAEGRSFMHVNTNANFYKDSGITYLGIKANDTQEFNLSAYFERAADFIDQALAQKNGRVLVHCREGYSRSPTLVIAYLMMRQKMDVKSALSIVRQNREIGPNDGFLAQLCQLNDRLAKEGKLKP
row,SMILES,AC50
1,O=C(/C=C/c1ccc(O)cc1)CC(=O)/C=C/c1ccc(O)cc1,1.01 nM (active)
